± gives the standard deviation of the averaged measurements. The full ranking holds about 25,000 sequences; the median of “ln(normalized median fluorescence intensity)” is about 8.6, and the highest 2% start at about 10. What follows is part of a selection rich in the highest values, with near analogues and random picks from the rest.
test system: PfAP2-EXP AP2 domain (GST-tagged); assay: gcPBM binding intensity (ln(normalized median fluorescence intensity)); higher = stronger DNA binding
In short: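 An Agilent 4 × 180k array carrying primer-extended double-stranded 36-bp intergenic genomic probes and negative controls received GST-tagged P. falciparum DNA-binding domains expressed in E. coli, about 25 μg on average, for 1 h. The binding buffer contained 1× PBS, 1% milk, 0.2 mg/ml BSA, 0.5% salmon testes DNA and 0.03% Triton X-100. Binding intensity is the top Masliner-normalised natural-log median intensity across replicate spots of either probe orientation, read after Alexa488 anti-GST antibody staining and a 488 nm scan.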

Sequence	gcPBM binding intensity (ln)
AAATAATAAATATATCGTACAAATATCATATATAAA [XGTACX_site2771]	8.32 ± 0.38
ATTTTTAAATACAGTACACACATGGGTTTAAATTAT [CACACA_site2884]	8.63 ± 0.38
ATAATAAAAAAAATTAGTACATATATAAATATAAAT [XGTACX_site1937]	8.3 ± 0.33
TACAAAAAAAGATGATGTACAATGAAAAATAAGAAA [XGTACX_site5840]	9.18 ± 0.37
TATATATATATATATACACACATATATATATTTATA [CACACA_site627]	10.3 ± 0.18
AGGATATGCAGACACACACACATATAGATTTATATA [CACACA_site7100]	8.41 ± 0.48
ATTTATTATATATACACACATACATATATATATATA [CACACA_site2159]	9.91 ± 0.42
TAATAAAAAATATATACACACAAATAAATAAATAAA [CACACA_site4037]	8.75 ± 0.62
ATATATATATATATTGTACACACATTTATGCATATA [CACACA_site9055]	10 ± 0.2
TATATATACATATACACACACACACCCATATATATA [CACACA_site2246]	8.84 ± 0.39
AATATAAAATCAAGAAATTAAAAAAAAACAGAAAAC [CACACA_negctrl_site1004]	8.93 ± 0.49
TGAAGAATATTTTTCACACATATATATATATATATA [CACACA_site6080]	10.2 ± 0.38
TAAAAAAATAAATATACACACATATATATATATATA [CACACA_site1089]	10.2 ± 0.29
ATTCTAATCATATACACACCCATATATATATATATA [CACACA_site1774]	10.3 ± 0.3
AAATAGAGAAATACAAGTACATATCAAACCAATCTA [XGTACX_site2756]	8.52 ± 0.42
TGTATATATAATAAAACACACATTTTTAATGTGCTC [CACACA_site1437]	8.01 ± 0.3
TGTATGTTTATTTATCGTACATATATATATATATAT [XGTACX_site7315]	10.2 ± 0.18
GATATTCATTATATATGTACATATATGTAATATATA [XGTACX_site2210]	8.55 ± 0.24
TACATATTTTATAGCACACAAATAATAATATGTAGT [CACACA_site688]	8.68 ± 0.31
TTTTTTATTCCATAATATAATATGTTTTGAAATTTG [GTGCAC_negctrl_site440]	8.27 ± 0.33
AAAAATATAACCGTTACACACAAAATAATATGAGAA [CACACA_site3773]	8.72 ± 0.43
ATTTTTTTTATTTTTTCAATATATATATATATATAT [CACACA_negctrl_site1444]	10.2 ± 0.19
TTAAAAATAATATTATGTACTAAGAATAAATATATA [XGTACX_site3100]	8.34 ± 0.43

Sequence	gcPBM binding intensity (ln)
CCCCCCCACAGACACACACACATACATACCACATAT [CACACA_site2306]	10.3 ± 0.014
AAAAAAAAAATTCATTGTACATATATATATATATAT [XGTACX_site8346]	10.2 ± 0.22
AATATTTTACAATACACATGCAAATAATATTCTAAA [TGCATGCA_site618]	8.63 ± 0.39
CACATAAAATAAGGTGCATGCAAACGAGAAAATAAA [TGCATGCA_site75]	10.5 ± 0.11
AAAAAAAAAAAAAAAAGTACAAAAAAAAAAAAAAAA [XGTACX_site4549]	8.26 ± 0.057
TTTTTTAAAATAATAGGTACACATAAAAAAAAAAAA [XGTACX_site2517]	8.72 ± 0.67
TATATATATATATATACATGCATATATATAATATAT [TGCATGCA_site763]	10.1 ± 0.52
TATAATATATATTTGTGTCCACAACATTTTTAATAT [XGTACX_site2089]	8.56 ± 0.28
ATTTATTTATTTATATGTACTTATATATGTATTTTC [XGTACX_site6269]	8.85 ± 0.25
AAAAGGAAAAATATCACACATATATATATATATATA [CACACA_site5586]	10.2 ± 0.34
TTTTCTACATCTTGTTGTACGAAAAATAAAAAAAAT [XGTACX_site4620]	8.72 ± 0.47
ATATATGATGTATTTGTGCACATATATATATTATTA [GTGCAC_site9471]	8.75 ± 0.028
CATATATACACATACACACACACACGGACACGCACA [CACACA_site6910]	8.87 ± 0.53
ATATATATATATATATGTACATACAATTATATTCTC [XGTACX_site1133]	10.2 ± 0.29
TATTAAAATATTTATACACACATAATTTTGATAAAT [CACACA_site4486]	8.19 ± 0.43
GTGTAATATATTTTTCGTACATATTATATATATATA [XGTACX_site1675]	9.8 ± 0.37
ATATTAATTCGTTTTGTACACACATAATGAATAATT [CACACA_site8701]	8.43 ± 0.24
ATTTTACATATTTGCACACATATATTTATATACATA [CACACA_site854]	8.89 ± 0.4
TGAATATTTCTATATACACACATATAAATATAAATA [CACACA_site7593]	8.26 ± 0.36
CATATTTGTTGACACACACACATATTTATATAAATA [CACACA_site7648]	8.74 ± 0.4
TGAAGGATATATTCCGTGCACATATAAATATATACA	8.735 ± 0.007
TCATAACAACTTTGTGTGCACATAAAACATGTATAT	8.94 ± 0.3
TTTTAATTTAAAAATTAATTTATATATATATATATA [TGCATGCA_negctrl_site447]	10.3 ± 1

Sequence	gcPBM binding intensity (ln)
ATACATATATACATATGTACATATATATATATATAT [XGTACX_site8206]	9.9 ± 0.39
TAAAGGAGCCTATGAACACACACATGTACTTATATT [CACACA_site9351]	8.56 ± 0.4
ATTTTATTTTTTGAGTGTACTAGTTCAACAACTCCG [XGTACX_site8600]	8.72 ± 0.52
TAATATTTATTCTATTGTACATAAAATATATATATA [XGTACX_site7132]	9.225 ± 0.078
TATAAATAAATACATACACACACATACATATATATA [CACACA_site9024]	8.71 ± 0.38
ATTTATTAATTACCATGTATAAAAAATTATATAATA [CACACA_negctrl_site581]	8.19 ± 0.51
ATTTTGTTATGAAACACACACATATATATATATATA [CACACA_site3650]	10.2 ± 0.18
TAAATATATATTATATGTACTTATATATATATATAT [XGTACX_site4448]	9.85 ± 0.3
TACATGCATTTCTCATGTACATAATTTTCCCATATT [XGTACX_site5158]	8.81 ± 0.4
AACTTATTTAAATTCACACATATATAAAATACTTAT [CACACA_site4394]	8.38 ± 0.42
TACACAAATATATATATATATATATATATATATATA [XGTACX_negctrl_site305]	10.2 ± 0.14
TGATATATATATATATATATAACACACGCAAAAAAA [TGCATGCA_negctrl_site240]	8.73 ± 0.51
ATACACACATATATGTGTACATATACATATATATAT [XGTACX_site6744]	9.53 ± 0.32
TATAATAATAATTATTGTACGATTAGGTTAATTCAT [XGTACX_site1984]	8.37 ± 0.23
TTTTAATTAAAACACACACACACATATATATATATA [CACACA_site2291]	10.2 ± 0.23
AAAAAATATATATGCACACACAAAAAAACAAATTAA [CACACA_site1278]	8.78 ± 0.38
AATAATAAATAAATGTGTACTTAAAAATATTATATT [XGTACX_site3005]	8.44 ± 0.33
AAAAAAAATACATACACACACACACCCACATATATA [CACACA_site3561]	8.75 ± 0.65
TATTTTATATTTCATTTGTTATTTTTCTTGGTTCTA [CACACA_negctrl_site33]	8.63 ± 0.57
TATATTTTACTCTTCACACATATACTCAATTTATAT [CACACA_site5357]	8.94 ± 0.31
GGAAAAACCATTCGCACACACACATAATATATAATA [CACACA_site1424]	8.66 ± 0.47
TCTTTCTATTTATAATGTACTCAAAATTATTCTATA [XGTACX_site4867]	8.6 ± 0.36
TTCATAATAAAAAGGTGTACATATATATATATATAT [XGTACX_site2829]	10.34 ± 0.085

Sequence	gcPBM binding intensity (ln)
TTGAATAAATTGGAATAAATATAATAAAATAAGGAA [XGTACX_negctrl_site302]	8.62 ± 0.38
GTATAATAAATGATAGCACACATATGTACTTATATA [CACACA_site8188]	8.57 ± 0.25
GGATAATATATTAGAACACACATATAGATGTAAAAA [CACACA_site6229]	8.57 ± 0.54
TTTTTTTGCTCTTTTTATATATATATATATATATAT [GTGCAC_negctrl_site70]	10.2 ± 0.46
TTTTTCTTAAAAAATTGTACACATATATATATATAT [XGTACX_site542]	10.3 ± 0.22
CGTATGCAAGGAACCACACACACACCCATAAATGTA [CACACA_site749]	8.51 ± 0.45
ATACAATAATATAAATGTACAAATTATATCTTCATT [XGTACX_site8994]	8.37 ± 0.33
AGAATAATAAAATGGGTGCAATAGTTTTTTTTTTTT [GTGCAC_site9823]	8.59 ± 0.13
TCCTTTTTTTTTTATGCACACACAATTATACATTCC [CACACA_site9287]	9.06 ± 0.4
TTCAAATTGTTTATATGTACTTATAAAAATTGTCTG [XGTACX_site977]	8.35 ± 0.42
TCACACATATATTCATGTACATATTAATATTTCCAT [XGTACX_site5387]	8.85 ± 0.44
AACGCACATATATTTATGTATATATATATATATATA [GTGCAC_negctrl_site478]	10.2 ± 0.31
GCATATATTATATATTTATTTATTTTTTTTTTTTAA [GTGCAC_negctrl_site193]	8.32 ± 0.46
GTAAGAAACGGACACACACACATATATATATATATA [CACACA_site4593]	10.2 ± 0.23
TAGTAATATGTATCCATACACACATACATTTTATTT [CACACA_site873]	8.52 ± 0.41
ATAAATATATATATCACACATATATAATTATATATA [CACACA_site4787]	8.46 ± 0.3
TAAGGATGAATCCTTTGTACATATATATATATATAT [XGTACX_site1242]	10.2 ± 0.28
TATTAATTATAAGATGCATGTGCAAAAATATGTTCC [TGCATGCA_site51]	9.01 ± 0.36
TAATTTTTTAAACACACACACATATATATATATATA [CACACA_site4230]	10.2 ± 0.3
TTATTTTTATATTTTAATTTTAAAAAAATTTTAATT [CACACA_negctrl_site777]	8.04 ± 0.46
CTCATCCTTACATACACACACATATATTTATTTATA [CACACA_site6202]	8.99 ± 0.39
